HT1080 IDH1KD tx: kills HT-1080 cells with IDH1 knockdown; 360,000 compounds, 2% hits; Potency, µM (highest dose often 46.1 µM), for inactives: at the top dose activity, negative = toxicity, actives largely listed as cytotoxic; HT-1080 IDH1 knockdown viability, ATP luminescence, 48 h;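 further: 0% = DMSO wells and -100% = cell-free medium wells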
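Knockdown cells (IDH1KD HT-1080) received compounds 2 h after plating at 750 cells/well and were kept 48 h at 37 °C in 5% FBS RPMI. A CellTiter-Glo luminescence read gave % activity for curve fitting.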
TDP1 cell noCPT: qHTS for Inhibitors of human tyrosyl-DNA phosphodiesterase 1 (TDP1): qHTS in cells in absence of CPT | Potency, µM (highest dose often 46.2 µM), for the others: at the top dose activity change, negative = growth inhibition, hits mostly inhibitors | AID 686978, 2013 | 420,000 compounds, 15% hits | DT40 Tdp1-/- hTDP1 cells, no CPT, ATP luminescence, 48 h; further: nearly all actives have a fitted effect of over 55% in size
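Stably hTDP1-transfected Tdp1-null chicken DT40 cells were treated with library compounds minus camptothecin and grown for at least 48 hr at 37 °C, after which cellular ATP was quantified by luminescence.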
DT40 TDP1 CPT: growth inhibition of DT40 Tdp1-/-;hTDP1 cells with camptothecin (screen for TDP1 inhibitors) | chicken DT40 Tdp1-/-;hTDP1 cells + 20 nM CPT, ATP luminescence, 48 h | Potency, µM (titrated, usually from 46.2 µM), without a hit: top-dose activity change, negative = growth inhibition, usual class: inhibitors | 420,000 compounds, 12% hits | AID 686979; further: nearly all actives have a fitted effect of over 55% in size
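Cell growth measured by CellTiter-Glo luminescence after a minimum 48 h, 37 C compound exposure with 20 nM CPT in Tdp1-knockout DT40 cells stably expressing hTDP1, seeded 400/well; qHTS titration format.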
HT1080-NT tox: kills 2HG-producing HT-1080-NT fibrosarcoma cells; 360,000 compounds, 1.6% hits; Potency, µM (top dose mostly 46.1 µM), for the others: at the highest dose activity, negative = less viability, most hits filed as cytotoxic; AID 686970; HT-1080-NT fibrosarcoma viability, CellTiter-Glo ATP luminescence, 48 h;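 further: NT is the 2HG producing partner of a matched IDH1 knockdown line; 0% = DMSO-treated cells and -100% = media-only wells without cells; nearly all actives have a fitted effect of over 55% in size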
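Viability of the 2HG-overproducing fibrosarcoma line after 48 hours of compound exposure at 37 degrees C was determined by luminescence with CellTiter-Glo, and concentration-effect curves were then fitted and categorized.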
KB-3-1 tox: kills parental KB-3-1 adenocarcinoma cells. Potency, µM (top dose mostly 46.1 µM), usual class: cytotoxic. AID 1347075. 400,000 compounds, 1.4% hits. KB-3-1 viability, CellTiter-Glo ATP luminescence, 72 h; further: nearly all actives have a fitted effect of over 60% in size
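Luminescent ATP read-out (CellTiter-Glo) measures survival of drug-naive KB-3-1 cells after 72 h compound exposure at 37 °C. Titration series was screened from lowest to highest concentration, with DMSO vehicle plates as background controls.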
KB-V1 cytotox: kills drug-selected multidrug resistant KB-V1 cells; 400,000 compounds, 3.4% hits; AID 1347076; KB-V1 MDR cells viability, CellTiter-Glo, 72 h; Potency, µM (titrated, usually from 46.1 µM), hits mostly cytotoxic; further: nearly all actives have a fitted effect of over 60% in size
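Cells of the MDR subline KB-V1 are plated, dosed with compound at multiple concentrations, and incubated 72 h at 37 degrees C; CellTiter-Glo is then added and luminescence read after 10 min.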
* = called active by the depositor; ! = repeats disagree; [ ] = another dose, or the depositor's remark. Only some compounds are listed: those with a hit (about 19% of all), similar ones and a draw of the others. The call rests on the fitted dose curve; in most records, active means well fitted curve in the direction sought with a large enough effect; inconclusive means small, poorly fitted or top-dose-only effect, or another doubt; inactive means no such curve, though single readings can be large; an effect the other way counts as inactive or inconclusive. Unless noted, on the % scale 0 is the no-effect control and ±100 the full control effect; potency means the concentration at half of the fitted maximal effect.

Results for O=C(NCCCN1CCOCC1)c1ccc2c(=O)n(-c3ccc(F)c(Cl)c3)c(=S)[nH]c2c1 ?
HT1080 IDH1KD tx: -9.5%; TDP1 cell noCPT: inconclusive; DT40 TDP1 CPT: -5.4%; HT1080-NT tox: -10.3%; KB-3-1 tox: inactive; KB-V1 cytotox: inactive

How did CCOC(=O)C1CCCN(S(=O)(=O)c2ccc(F)c(C(=O)Nc3ccc(F)c(F)c3)c2)C1 (stereo not drawn) do in these assays?
HT1080 IDH1KD tx: -27.0%; TDP1 cell noCPT: 16.4µM*; DT40 TDP1 CPT: 23.1µM*!; HT1080-NT tox: inconclusive; KB-3-1 tox: inactive; KB-V1 cytotox: inconclusive

How did CN1CCCN(C(=O)c2cc(-c3cccc4ccccc34)nc3ccccc23)CC1 do in these assays?
HT1080 IDH1KD tx: -13.4%; TDP1 cell noCPT: 20.6µM*; DT40 TDP1 CPT: 16.4µM*; HT1080-NT tox: -0.3%; KB-3-1 tox: inactive; KB-V1 cytotox: inactive

Results for COc1cccc(C(=O)Nc2nc3nc(C)c(Cc4ccccc4)c(=O)n3[nH]2)c1 ?
TDP1 cell noCPT: inconclusive; DT40 TDP1 CPT: -23.8%

How did CNc1cncc(-c2ccc(C)cc2)n1 do in these assays?
HT1080 IDH1KD tx: 3.0%; TDP1 cell noCPT: -10.0%; DT40 TDP1 CPT: -19.7%; HT1080-NT tox: 11.6%; KB-3-1 tox: inactive; KB-V1 cytotox: inactive

Results for COCCNC(=S)Nc1ccccn1 ?
HT1080 IDH1KD tx: 8.6%; TDP1 cell noCPT: 15.4%; DT40 TDP1 CPT: 6.4%; HT1080-NT tox: 4.3%; KB-3-1 tox: inactive; KB-V1 cytotox: inactive

What do the screens show for `CC1(C)Cc2c(c(-c3ccco3)nc3sc4c(NCCCO)ncnc4c23)CO1`?
HT1080 IDH1KD tx: -4.0%; TDP1 cell noCPT: 8.2µM*; DT40 TDP1 CPT: 10.3µM*; HT1080-NT tox: 0.0%; KB-3-1 tox: inactive; KB-V1 cytotox: inconclusive

How did CN1CCN(Cc2nc3ccccc3c(=O)n2CC#N)CC1 do in these assays?
HT1080 IDH1KD tx: 6.5%; TDP1 cell noCPT: 0.5%; DT40 TDP1 CPT: -0.3%; HT1080-NT tox: 2.7%; KB-3-1 tox: inactive; KB-V1 cytotox: inactive

How did COc1ccccc1C(=O)NC(=O)COC(=O)c1cccc(OC(F)F)c1 do in these assays?
HT1080 IDH1KD tx: 4.0%; TDP1 cell noCPT: 16.1%; DT40 TDP1 CPT: -0.7%; HT1080-NT tox: 6.6%; KB-3-1 tox: inactive; KB-V1 cytotox: inactive

Results for COc1cc(C(=O)NC(c2ccccc2)c2ccccc2)cc(OC)c1C ?
HT1080 IDH1KD tx: -2.2%; TDP1 cell noCPT: inconclusive; DT40 TDP1 CPT: -21.5%; HT1080-NT tox: -6.1%; KB-3-1 tox: inactive; KB-V1 cytotox: inactive

How did COc1cccc(CNC(=O)C23CN(Cc4ccccc4)CC2C(c2ccc([N+](=O)[O-])cc2)=NO3)c1 (stereo not drawn) do in these assays?
HT1080 IDH1KD tx: -3.4%; TDP1 cell noCPT: inconclusive; DT40 TDP1 CPT: inconclusive; HT1080-NT tox: -2.9%; KB-3-1 tox: inactive; KB-V1 cytotox: 13µM*

Results for COc1ccc2oc(C(=O)CCC(=O)O)c(N)c2c1 ?
HT1080 IDH1KD tx: 0.9%; TDP1 cell noCPT: 29.7%; DT40 TDP1 CPT: -22.2%; HT1080-NT tox: -7.3%; KB-3-1 tox: inactive; KB-V1 cytotox: inactive

How did COc1ccc(C(=O)Nc2nnc(S(=O)(=O)N3CCN(c4ccc(C)cc4)CC3)s2)cc1 do in these assays?
TDP1 cell noCPT: -27.7%; DT40 TDP1 CPT: 2.8%; KB-3-1 tox: inactive; KB-V1 cytotox: inactive

How did CCNC(=O)CC1C(=O)N(c2ccccc2)C(=O)N1CCc1ccc(OC)cc1 (stereo not drawn) do in these assays?
HT1080 IDH1KD tx: 6.7%; TDP1 cell noCPT: -8.4%; DT40 TDP1 CPT: inconclusive; HT1080-NT tox: 17.8%; KB-3-1 tox: inactive; KB-V1 cytotox: inactive

Results for Cc1cc(Br)ccc1OCCCCN1CCCCC1 ?
HT1080 IDH1KD tx: inconclusive; TDP1 cell noCPT: inconclusive; DT40 TDP1 CPT: inconclusive; HT1080-NT tox: 20.6µM*; KB-3-1 tox: inactive; KB-V1 cytotox: inconclusive

What do the screens show for `Cc1[nH]c2ccccc2c1/C=N/NC(=O)c1cccs1`?
HT1080 IDH1KD tx: -6.1%; TDP1 cell noCPT: -7.1%; DT40 TDP1 CPT: inconclusive; HT1080-NT tox: -9.6%; KB-3-1 tox: inactive; KB-V1 cytotox: inconclusive

Results for Cc1ccc(CN2CCSc3ccc(C(=O)NCc4ccccn4)cc32)cc1 ?
HT1080 IDH1KD tx: -15.5%; TDP1 cell noCPT: -16.0%; DT40 TDP1 CPT: inconclusive; HT1080-NT tox: -0.3%; KB-3-1 tox: inactive; KB-V1 cytotox: inactive

What do the screens show for `Cc1nc2cc(NC(=O)[C@@H]3C[C@@H](Sc4ccccn4)CN3Cc3ccccc3F)ccc2s1`?
TDP1 cell noCPT: -2.8%; DT40 TDP1 CPT: -4.3%[9.04 µM]

Results for CCC1=NN(C(=O)c2cccnc2)C(O)(C(F)(F)F)C1 (stereo not drawn) ?
HT1080 IDH1KD tx: 25.3%; TDP1 cell noCPT: inconclusive; DT40 TDP1 CPT: 16.4µM*; HT1080-NT tox: inconclusive; KB-3-1 tox: inactive; KB-V1 cytotox: inactive

What do the screens show for `CCCn1cnnc1CNC(=O)[C@H]1O[C@@H](n2ccc(=O)[nH]c2=O)[C@H](O)[C@@H]1O`?
HT1080 IDH1KD tx: 0.8%; TDP1 cell noCPT: -7.5%; DT40 TDP1 CPT: -14.9%; HT1080-NT tox: -2.7%; KB-3-1 tox: inactive; KB-V1 cytotox: 18.4µM*

What do the screens show for `CCOC(=O)C(=O)N(C)c1c(CC)nc2c(OCc3ccccc3C)cccn12`?
HT1080 IDH1KD tx: 8.4%; TDP1 cell noCPT: -22.0%; DT40 TDP1 CPT: -23.9%; HT1080-NT tox: 14.0%; KB-3-1 tox: inactive; KB-V1 cytotox: inactive

How did Cc1ccccc1N1CCN(C2CCCN(C(=O)CCC(=O)N(C)C)C2)CC1 (stereo not drawn) do in these assays?
HT1080 IDH1KD tx: 15.2%; TDP1 cell noCPT: 5.9%; DT40 TDP1 CPT: 2.8%; HT1080-NT tox: 8.6%; KB-3-1 tox: inactive; KB-V1 cytotox: inconclusive

What do the screens show for `N#Cc1ccccc1Oc1ccccc1C=O`?
HT1080 IDH1KD tx: -16.6%; TDP1 cell noCPT: 16.4µM*; DT40 TDP1 CPT: inconclusive; HT1080-NT tox: -7.8%; KB-3-1 tox: inactive; KB-V1 cytotox: inactive

What do the screens show for `Cc1cc(O)c(-c2cc(C(=O)Nc3ccc(S(=O)(=O)N4CCOCC4)cc3)[nH]n2)cc1C`?
HT1080 IDH1KD tx: 10µM*; TDP1 cell noCPT: 18.4µM*; DT40 TDP1 CPT: inconclusive; HT1080-NT tox: 14.1µM*; KB-3-1 tox: inconclusive; KB-V1 cytotox: inconclusive

Results for COc1ccc(NC(=O)CC2C(=O)N(c3ccc(C)cc3)C(=O)N2CCc2ccccc2)cc1 (stereo not drawn) ?
TDP1 cell noCPT: 14.6µM*; DT40 TDP1 CPT: 14.6µM*; KB-3-1 tox: inconclusive; KB-V1 cytotox: inactive

How did Cc1ccc2c(=O)cc(C(=O)Nc3ccc(S(=O)(=O)N4CCCCCC4)cc3)oc2c1 do in these assays?
TDP1 cell noCPT: -6.8%; DT40 TDP1 CPT: -7.8%; KB-3-1 tox: inactive; KB-V1 cytotox: inactive
